# Screens from PubChem BioAssay.
# Only some compounds are listed: those with a hit (about 4.6% of all), similar ones and a draw of the others.
# tim10-1 inh: inhibits growth of tim10-1 mutant yeast | S. cerevisiae tim10-1 ts strain growth, BacTiter-Glo, 24 h | inhibition, % at 20 µM | actives 2.2% (n = 330,000);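 active = inhibition of at least 40%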;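 also: mutant grown at 25 °C; 0% = DMSO wells with yeast and 100% = wells holding no yeast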
# PfHsp90 yeast 2: growth inhibition of yeast expressing Plasmodium Hsp90; S. cerevisiae expressing PfHsp90, BacTiter-Glo ATP, 48 h; yeast lacking PDR1 and PDR3 efflux regulators; inhibition, % at 9.4 µM; actives 0.32% (n = 310,000);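 active = every replicate shows inhibition above about 80%, whatever the replicate mean, limit read from the data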;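 also: 0% = DMSO neutral controls and 100% = 20 µM radicicol positive controls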
# SKKanGAS inh: SKKanGAS growth inhibition. S. pyogenes SKKanGAS, kanamycin growth, BacTiter-Glo, 6 h. inhibition, % at 7.5 µM. actives 1.3% (n = 300,000). AID 1662;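 active = mean replicate score, as percent of positive control median, at least 50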;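 also: strain carries kanamycin resistance gene driven by streptokinase promoter and grows in 40 µg/ml kanamycin; loss of luminescence reflects streptokinase promoter inhibition or plain growth inhibition; 0% = median of DMSO wells and 100% = positive control at its reference dose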
# TIM10 inh: TIM10 yeast growth inhibition; actives 1.4% (n = 330,000); inhibition, % at 10 µM; S. cerevisiae TIM10 strain growth, BacTiter-Glo luminescence, 24 h;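 active = inhibition of 40% or more at the single tested concentration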;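 also: wild-type TIM10 isogenic control strain grown at permissive 25 °C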
# tim23-1 inh: inhibits growth of tim23-1 mutant yeast | S. cerevisiae tim23-1 growth, BacTiter-Glo luminescence, 24 h | inhibition, % at 20 µM | actives 1.3% (n = 330,000) | AID 463212;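 active = growth inhibition of the mutant yeast at or above 50%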;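 also: temperature-sensitive mutant grown at 25 °C; plate controls were DMSO-treated mutant yeast for no effect and medium wells lacking yeast for full effect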
# V-ATPase pHluor: yeast V-ATPase proton transport regulation by pHLuorin; S. cerevisiae, pHLuorin cytosolic pH fluorescence; actives 0.37% (n = 350,000); response, % at 10 µM; in the data active = response mostly above about 7.3%, no sharp cut-off; inactive = mostly below about 5.4%; also: actives read high
# tim23-1 confirm: confirmation of tim23-1 mutant yeast growth inhibitors; AID 463218; inhibition, % at 20 µM; S. cerevisiae tim23-1 growth, BacTiter-Glo luminescence, 24 h; actives 83% (n = 4,400); shares compounds with tim23-1 inh;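 active = inhibition above about 39% in either of two replicate wells at 20 µM, limit read from the data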;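 also: temperature-sensitive tim23-1 mutant grown at 25 °C; 0% = DMSO wells with yeast and 100% = medium wells without yeast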
# V-ATPase pH SP: yeast V-ATPase proton transport regulation; shares compounds with V-ATPase pHluor; response, % at 10 µM; S. cerevisiae pHLuorin cytosolic pH; actives 2% (n = 980); in the data active = response above about 24%;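 also: plate controls were vehicle wells for no effect and positive control wells for full effect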
# Numbers without * were called inactive; x = not tested or not shown.
SMILES,tim10-1 inh,PfHsp90 yeast 2,SKKanGAS inh,TIM10 inh,tim23-1 inh,V-ATPase pHluor,tim23-1 confirm,others
Cc1ccc(-c2nc3ccc(Cl)cc3c(=O)n2O)cc1,8,15,70*,38,63*,4,55*,
Fc1ccc(Oc2nc(-c3ccccn3)nc3ccccc23)cc1,37,x,42,15,50*,-3,51*,
CC(C)(C)c1ccc(-c2nc(C=O)c3ccccn23)cc1,33,x,0,38,52*,-1,50*,
Cc1cc(SCC(=O)N/N=C/c2ccc(O)cc2O)nc2ccccc12,18,-5,21,28,51*,2,52*,
COc1ccc(C(=S)N2CCN(c3ccccc3C)CC2)cc1,28,-13,7,32,51*,-5,40*,
CCCCCC(=O)N1C[C@H](n2cc(COC(=O)c3ccccc3)nn2)[C@@H](O)C[C@@H]1c1ccc(OC)cc1,x,x,x,x,x,0,x,
O=C(CCCSc1nnc(SCCCC(=O)c2ccc(F)cc2)s1)c1ccc(F)cc1,7,-5,-2,-13,-6,-3,x,V-ATPase pH SP=1
CCOc1ccccc1C(=O)Oc1ccc2ccc(=O)oc2c1,5,9,0,32,68*,0,47*,
O=C(O)/C(=C\c1cccs1)Sc1nnc(-c2ccc(F)cc2)o1,7,x,1,-32,-8,0,x,V-ATPase pH SP=2
O=C(Oc1ccccc1Cl)c1ccccc1,x,14,x,x,x,13*,x,V-ATPase pH SP=4
O=C(NC1CCCCC1)c1c(O)nc2sccn2c1=O,15,x,-1,5,67*,12*,47*,V-ATPase pH SP=28*
C[C@H]1C(c2ccc(F)cc2)=NN(c2ccccc2)[C@@H]1CO,31,-22,x,16,51*,1,30,
CC(=O)Oc1ccc(/C=C2/CCc3ccccc3C2=O)cc1,-11,-8,35,31,60*,3,51*,
O=C(N/N=C/c1coc2ccc(Cl)cc2c1=O)c1cc(O)cc(O)c1,16,9,6,7,72*,9,70*,
COc1ccc(-c2csc(NC(=O)c3ccccc3Br)c2C(=O)O)cc1,16,34,27,18,64*,-3,73*,
CSc1ccc(/C=C(/Sc2nnc(-c3ccccc3)o2)C(=O)O)cc1,-21,-43,-6,-16,-12,0,x,V-ATPase pH SP=-34
Cc1ccc(/C=N/NC(=O)c2cccc(S(=O)(=O)N3CCOCC3)c2)o1,15,12,-2,18,22,-2,x,
O=C(NC(=S)Nc1ccc(N2CCOCC2)cc1)c1ccccc1,28,10,9,6,-1,5,x,
Cc1nc2cc(-c3ccccc3)sc2c(=O)n1N,36,56,63*,33,51*,0,53*,
Cc1ccccc1Nc1c(-c2ccccn2)nc2ccccn12,-11,-11,-2,25,47,-2,x,
CCOC(=O)N1CCN(C(=O)CSc2nc3c([nH]c4ccccc43)c(=O)n2CC)CC1,6,10,-1,3,15,0,x,
CCOC(=O)c1c(NC(C)=O)sc2c(O)c(Br)cc(Br)c12,x,-92,15,x,x,-2,x,
Oc1ccc(N=Nc2ccccc2)cc1,39,-32,6,25,55*,0,47*,
O=C(COC(=O)c1ccc2ncsc2c1)Nc1cc(Cl)ccc1F,30,-13,x,10,56*,-8,41*,
COc1cccc(CN2CC(C(=O)N(C)CCCC3CCCC3)CCC2=O)c1 (stereo not drawn),26,3,3,9,20,1,x,
SMILES,tim10-1 inh,PfHsp90 yeast 2,SKKanGAS inh,TIM10 inh,tim23-1 inh,V-ATPase pHluor,tim23-1 confirm,others
Cc1cc(C)cc(OCC(=O)N/N=C/c2ccc([N+](=O)[O-])o2)c1,33,22,-6,33,52*,2,38,
Cc1ccccc1/C=C1\SC(=S)N(/N=C/c2cc([N+](=O)[O-])ccc2O)C1=O,31,-23,-15,38,32,-1,x,
C/C(=N\NC(=S)NCc1ccccc1)c1cccs1,15,-19,14,28,38,1,x,
O=C(c1ccc(F)cc1)c1ccc(CN2C(=O)c3ccccc3C2=O)o1,30,9,5,30,4,-1,x,
O=C(COC(=O)C12CC3CC(CC(Cl)(C3)C1)C2)Nc1ccccc1,0,1,x,13,54*,3,46*,
CC(=O)c1sc(=S)n(-c2ccc(Cl)cc2)c1C,26,x,1,11,18,0,x,V-ATPase pH SP=4
S=c1[nH]nc(C2CCCCC2)n1/N=C/c1ccc(Cl)cc1,35,1,5,40,63*,0,30,
Cc1cc(C)c2c(c1)OC(=O)CC2c1ccccc1C (stereo not drawn),26,-30,x,-1,54*,-1,29,
Cc1cc(=O)[nH]c(N/N=C/c2ccc(OC(=O)c3cccnc3)cc2)n1,14,9,13,-4,0,6,x,
COCC(=O)Nc1nc2ccccc2s1,-13,-20,5,1,5,-3,x,
CC(=NN=C(C)c1ccc(O)cc1)c1ccc(O)cc1,x,-5,x,x,x,-1,x,
C/C(=N\NC(=O)c1cccc(Br)c1)c1ccccn1,30,-13,110*,29,52*,5,37,
c1ccc(-c2nnc(-c3ccccc3)o2)cc1,-37,4,-7,-5,-7,-1,x,
CCn1cc(S(=O)(=O)NCCc2ccc(OC)c(OC)c2)cn1,5,-2,-9,6,11,2,x,
Cc1cc(NC(=O)CN2C(=O)NC(c3ccccc3)(c3ccc(C)c(C)c3)C2=O)no1 (stereo not drawn),11,1,x,5,13,-3,x,
FC(F)Oc1ccc(NC(=S)NCc2ccccc2)cc1,12,-11,8,-2,21,-1,x,
O=C1c2ccccc2/C(=C\c2ccc3[nH]ccc3c2)N1c1ccccc1,35,9,x,34,63*,4,53*,
COC(=O)[C@H](CC(C)C)NC(=O)c1cc2c(cn1)[nH]c1ccccc12,34,8,3,34,59*,2,63*,
O=C(N/N=C/c1ccccc1)c1c(O)c2ccccc2[nH]c1=O,-31,18,20,11,73*,-1,10,
CCCOc1ccc2ccccc2c1/C=C1\SC(=O)NC1=O,20,105*,32,8,55*,0,51*,
COc1cc(-c2nnc(CSc3nnc(Nc4ccc(Oc5ccccc5)cc4)s3)o2)cc(OC)c1OC,38,4,13,13,19,-2,x,
Cc1ccc(C2(c3ccc(C)cc3)CC2C(=O)Nc2ccc([N+](=O)[O-])cc2O)cc1 (stereo not drawn),-25,29,105*,27,50*,0,18,
